Values joined by “and” are separate entries in the source; they are usually repeats but may differ in a detail not shown here. Equal entries are not always repeated. Hit rate of the full screen: of about 5,500 compounds, about 2,000 (36%) were called active. About 18% were inconclusive and are not listed. No stated cut-off is given here; in the data, active means normalized growth mostly below about 0.91 (no sharp cut-off); inconclusive means no clear call, values can overlap the other calls; inactive means mostly above about 0.92. The list shows a part of the results.
Experiment: chemical genetic growth profiling, strain panel (AID 1159580);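 further: tested at 20 µM; growth read once vehicle control cultures reached saturation at 30 °C; 1 = growth at the plate median or of vehicle wells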
Settings: S. cerevisiae deletion strains, growth OD

Measured: normalized growth

c1ccc2c(c1)[nH]c1cnccc12
inactive: locus YAL021C, strain ccr4, stronger effect = lower value 1.01 | locus YAL026C, strain drs2, stronger effect = lower value 1.01 | locus YAL030W, strain snc1, stronger effect = lower value 0.999 | locus YBL061C, strain skt5, stronger effect = lower value 0.991 | locus YBR009C, strain hhf1, stronger effect = lower value 1 | locus YBR021W, strain FUR4, stronger effect = lower value 1.05 | locus YBR023C, strain chs3, stronger effect = lower value 0.993 | locus YBR171W, strain sec66, stronger effect = lower value 0.99 | locus YBR229C, strain ROT2, stronger effect = lower value 1.01 | locus YBR231C, strain swc5, stronger effect = lower value 0.999 | locus YBR279W, strain paf1, stronger effect = lower value 1 | locus YCL011C, strain gbp2, stronger effect = lower value 0.998 | locus YCL016C, strain dcc1, stronger effect = lower value 0.999 | locus YCL029C, strain bik1, stronger effect = lower value 0.975 | locus YCL061C, strain MRC1, stronger effect = lower value 0.997 | locus YCL069W, strain vba3, stronger effect = lower value 1 | locus YCR088W, strain abp1, stronger effect = lower value 1 | locus YDL005C, strain med2, stronger effect = lower value 0.989 | locus YDL035C, strain GPR1, stronger effect = lower value 0.991 | locus YDL040C, strain nat1, stronger effect = lower value 0.995 | locus YDL074C, strain BRE1, stronger effect = lower value 0.977 | locus YDL101C, strain DUN1, stronger effect = lower value 0.986 | locus YDL134C, strain PPH21, stronger effect = lower value 1.08 | locus YDL185W, strain tfp1, stronger effect = lower value 0.954 | locus YDL192W, strain arf1, stronger effect = lower value 0.979 | locus YDR001C, strain nth1, stronger effect = lower value 1 | locus YDR069C, strain doa4, stronger effect = lower value 0.977 | locus YDR101C, strain arx1, stronger effect = lower value 0.961 | locus YDR137W, strain rgp1, stronger effect = lower value 0.958 | locus YDR159W, strain sac3, stronger effect = lower value 1.01 | locus YDR162C, strain NBP2, stronger effect = lower value 1.01 | locus YDR195W, strain ref2 0.995 | locus YDR297W, strain sur2, stronger effect = lower value 0.999 | locus YDR318W, strain mcm21, stronger effect = lower value 1.01 | locus YDR334W, strain swr1, stronger effect = lower value 0.998 | locus YDR335W, strain msn5, stronger effect = lower value 0.999 | locus YDR388W, stronger effect = lower value 0.996 | locus YDR392W, strain spt3, stronger effect = lower value 0.967 | locus YDR502C, strain sam2, stronger effect = lower value 0.994 | locus YEL003W, strain gim4, stronger effect = lower value 1 | locus YEL037C, strain rad23, stronger effect = lower value 1.03 | locus YEL061C, strain CIN8 (second series), stronger effect = lower value 1.01 | locus YEL061C, strain CIN8, stronger effect = lower value 0.99 | locus YER015W, strain faa2, stronger effect = lower value 0.982 | locus YER016W, strain bim1, stronger effect = lower value 0.992 | locus YER110C, stronger effect = lower value 0.964 | locus YER111C, strain swi4, stronger effect = lower value 0.984 | locus YER155C, strain BEM2 (second series), stronger effect = lower value 0.965 | locus YER155C, strain BEM2, stronger effect = lower value 1 | locus YER167W, strain BCK2, stronger effect = lower value 1.02 | locus YFR010W, strain ubp6, stronger effect = lower value 1 | locus YGL078C, strain dbp3, stronger effect = lower value 0.981 | locus YGL086W, strain mad1, stronger effect = lower value 0.948 | locus YGL167C, strain pmr1, stronger effect = lower value 0.998 | locus YGL173C, strain kem1, stronger effect = lower value 0.997 | locus YGL227W, strain vid30, stronger effect = lower value 0.999 | locus YGL240W, strain doc1, stronger effect = lower value 0.991 | locus YGL248W, strain PDE1, stronger effect = lower value 1.01 | locus YGL253W, strain hxk2, stronger effect = lower value 1.01 | locus YGR135W, strain pre9, stronger effect = lower value 1 | locus YGR229C, strain SMI1, stronger effect = lower value 1.02 | locus YGR252W, strain gcn5, stronger effect = lower value 1.19 | locus YHR013C, strain ard1, stronger effect = lower value 1.02 | locus YHR027C, strain rpn1, stronger effect = lower value 0.993 | locus YHR030C, strain SLT2, stronger effect = lower value 1 and 1.03 | locus YHR079C, strain IRE1 (second series), stronger effect = lower value 0.984 | locus YHR079C, strain IRE1, stronger effect = lower value 1.03 | locus YHR094C, strain hxt1, stronger effect = lower value 0.994 | locus YHR129C, strain ARP1, stronger effect = lower value 1 | locus YHR142W, strain chs7, stronger effect = lower value 1.01 | locus YHR200W, strain rpn10, stronger effect = lower value 0.98 | locus YIL066C, strain RNR3, stronger effect = lower value 1.01 | locus YIL073C, strain SPO22, stronger effect = lower value 0.995 | locus YIL125W, strain kgd1, stronger effect = lower value 0.992 | locus YIR030C, strain dcg1, stronger effect = lower value 0.991 | locus YJL092W, strain hpr5, stronger effect = lower value 0.995 | locus YJL095W, strain BCK1 (second series), stronger effect = lower value 0.999 | locus YJL095W, strain BCK1, stronger effect = lower value 1 and 1.01 | locus YJL115W, strain asf1, stronger effect = lower value 0.996 | locus YJL129C, strain trk1, stronger effect = lower value 1.01 | locus YJL134W, strain LCB3, stronger effect = lower value 1 | locus YJL154C, strain vps35, stronger effect = lower value 1 | locus YJL164C, strain tpk1, stronger effect = lower value 1.01 | locus YJL166W, strain qcr8, stronger effect = lower value 1 | locus YJL168C, strain set2, stronger effect = lower value 0.979 | locus YJL187C, strain SWE1 (second series), stronger effect = lower value 0.986 | locus YJL187C, strain SWE1, stronger effect = lower value 0.995 | locus YJR043C, strain POL32, stronger effect = lower value 1.04

Source: PubChem BioAssay AID1159580 (chemical genetic matrix, 2015)
